The structures appear in SMILES notation. Records with an inconclusive call do not appear. Activity calls are given as the source filed them. The call rests on the fitted dose curve; in most records, active means well fitted cell-killing curve with a large enough effect; inconclusive means small, poorly fitted or top-dose-only effect; inactive means no such curve, though single readings can be large or run the other way.
Potency means the concentration at half of the fitted maximal effect.

The assay is described as follows: qHTS of pediatric cancer cell lines to identify multiple opportunities for drug repurposing: Primary screen for SJ-GBM2 cells (AID 1347091). As to conditions: SJ-GBM2 viability, CellTiter-Glo luminescence, 48 h; series mostly up to 46 µM. An excerpt:
Drug repurposing or repositioning has been offered as a strategy for drug development in oncology programs. This approach has special potential for childhood cancers and other rare or orphan diseases, where the expected return on new drug development has been a disincentive to pharmaceuticals.
In this project we exploit the poly-pharmacology of drugs to discover new indications via phenotypic screening of a panel of 19 well-characterized cell lines derived from solid tumors seen in children and adolescents. The goal is to identify approved drugs with previously unrecognized anticancer properties that has the potential to reveal new mechanisms and biological processes involved in carcinogenesis or drug resistance. We employed a titration-based paradigm (quantitative high-throughput screening or qHTS), where all compounds were tested at multiple concentrations for their effect on cell viability. Concentration-response curves (CRCs) were derived directly from the primary screen, and both potency and efficacy values were used to identify compounds with robust bioactivity profiles. We screened the NIH Chemical Genomics Center (NCGC) Pharmaceutical Collection (NPC) and Mechanism Interrogation Plate (MIPE) small molecule collections of approved and investigational compounds against these cell lines; and measured metabolically active cells after 48 hours of compound treatment as a proxy for cell viability.
Assay Submitter: Nathalia J. Martinez, National Center for Advancing Translational Sciences, National Institutes of Health, Rockville, MD, USA; email: natalia.martinez@nih.gov
[1] Shen, M et al. Quantitative high-throughput phenotypic screening of pediatric cancer cell lines identifies multiple opportunities for drug repurposing. Oncotarget 2017 Dec 19;9(4):4758-4772. PMID 29435139.
The cells were obtained from University of North Carolina (UNC), Pediatric Preclinical Testing Program (PPT), and Coriell Institute (CI).
qHTS cell viability assay:
Cells were assayed in growth media at a density of 500-1,000 cells/well. Five microliters of cells were dispensed into 1,536-well, white, solid-bottom, TC-treated plates (Greiner Bio One) using a multidrop dispenser and incubated at 37 degrees C, 5% CO2, under a humidified atmosphere for 5 hours. Twenty-three nanoliters of compounds and controls (neutral control DMSO or positive control bortezomib at final concentration of 2.3 µM) were subsequently transferred by Kalypsys pintool. For primary screens, the MIPE collection was tested at 11-point dilutions (final concentrations range from 0.78 nM to 46 µM) and the NPC collection at 8-point dilutions (final concentrations range from 0.59 nM to 46 µM). Compounds tested in follow-up screens were assayed at 11-point dilutions. Cells were incubated for 48 hours, followed by addition of 3 uL of CellTiter-Glo (Promega). After a 15 min incubation at room temperature, samples were analyzed for luminescence intensity using a ViewLux High-throughput CCD imager equipped with clear filters.
A general note: Quantitative high-throughput screening tests each substance at several concentrations.
Regarding `COC(=O)c1ccc2c(C(=Nc3ccc(N(C)C(=O)CN4CCN(C)CC4)cc3)c3ccccc3)c(O)[nH]c2c1`, the Potency is 16600 nM (active).

As to `O=C(C=Cc1c(C(=O)O)[nH]c2cc(Cl)cc(Cl)c12)Nc1ccccc1`, the Potency result is “inactive”.

For `Nc1ccn([C@@H]2CS[C@H](CO)O2)c(=O)n1`, the Potency entry is “inactive”.

`Nc1nccc(Oc2ccc(NC(=O)c3c[nH]cc(-c4ccc(F)cc4)c3=O)cc2F)c1Cl`: the Potency is 132 nM (active).

In the case of `Nc1ccc(C(=O)c2cc3c(ccc4ccccc43)[nH]2)cc1`, the Potency was 2350 nM (active).

For the compound `O=c1[nH]nc(Sc2ncc([N+](=O)[O-])s2)n1-c1ccc2c(c1)OCCO2`, the Potency was 9350 nM (active).

In the case of `Cc1ccc(C(N)=O)cc1Nc1nccc(-c2cn(C(C)C)c3cnccc23)n1`, the Potency is 7430 nM (active).

With `COc1cccc2nc(-c3cccs3)nc(NN3C(=O)C=C(C)C3=O)c12`, the Potency was 935 nM (active).

As to `C1=CCOCc2cc(ccc2OCCN2CCCC2)Nc2nccc(n2)-c2cccc(c2)OCC1`, the Potency is 3720 nM (active).

Consider `C#Cc1cccc(Nc2ncnc3cc(OC)c(OCCCCCCC(=O)NO)cc23)c1`, for which the Potency was 118 nM (active).

For `OCCCNc1cc(-c2ccnc(Nc3cccc(Cl)c3)n2)ccn1`, the Potency is 83.3 nM (active).

Turning to `Cc1nc2cnc3ccc(C#Cc4cccnc4)cc3c2n1-c1ccc(C(C)(C)C#N)cc1`, the Potency is 332 nM (active).

Turning to `CCn1cc(-c2ccnc3[nH]c(-c4cccc(CN(C)C)c4)cc23)c(-c2ccc(NC(=O)N(C)C)cc2)n1`, the Potency was 83.3 nM (active).

Turning to `COc1cc2c(Oc3ccc4[nH]c(C)cc4c3F)ncnc2cc1OCCCN1CCCC1`, the Potency is 6620 nM (active).

Regarding `COc1cc2ncn(-c3cc(OCc4ccccc4C(F)(F)F)c(C(N)=O)s3)c2cc1OC`, the Potency was 662 nM (active).

With `Clc1cccc(-c2nnnn2Cc2cccnc2)c1Cl`, the Potency result is “inactive”.

For `Cc1cn2cc(C(=O)N(C)CCO)cc(N[C@@H]3CCOc4cccc(C)c43)c2n1`, the Potency result was “inactive”.

`C=CC(=O)Nc1cc2c(Nc3ccc(F)c(Cl)c3)ncnc2cc1C#CC(C)(C)N1CCN(C)CC1`: the Potency is 2960 nM (active).

Consider `Cn1cncc1[C@@](N)(c1ccc(Cl)cc1)c1ccc2c(c1)c(-c1cccc(Cl)c1)cc(=O)n2C`, for which the Potency was 20900 nM (active).

For the compound `CC[C@@H]1C(=O)N(C)c2cnc(Nc3ccc(C(=O)NC4CCC(N5CCN(CC6CC6)CC5)CC4)cc3OC)nc2N1C(C)C` (stereo not given in full), the Potency was 74.3 nM (active).

For `Nc1ccc(S(=O)(=O)Nc2ncccn2)cc1`, the Potency entry was “inactive”.

Take `Clc1ccc2ncc(-c3cccc(NC4CNC4)n3)n2c1`: the Potency was 11800 nM (active).

Take `Nc1ccccc1NC(=O)c1ccc(CNc2nccc(-c3cccnc3)n2)cc1`: the Potency is 2350 nM (active).

For `Cc1ccc(NC(=O)C2(c3ccc4c(c3)OC(F)(F)O4)CC2)nc1-c1cccc(C(=O)O)c1`, the Potency is 37.2 nM (active).

In the case of `COc1ccc(-n2nc(C(N)=O)c3c2C(=O)N(c2ccc(N4CCCCC4=O)cc2)CC3)cc1`, the Potency entry was “inactive”.

Turning to `CCN(CC)CCNC(=O)c1ccc2nc(-c3ccccc3)c(-c3ccc(CN4CCC(n5c(=O)[nH]c6ccccc65)CC4)cc3)nc2c1`, the Potency was 16600 nM (active).

For `C=CC(=O)Nc1cc2c(Nc3ccc(F)c(Cl)c3)ncnc2cc1OCCCN1CCOCC1`, the Potency is 16800 nM (active).

On to `Cc1cnc(Nc2ccc(F)cc2Cl)nc1-c1c[nH]c(C(=O)N[C@H](CO)c2cccc(Cl)c2)c1`, for which the Potency is 264 nM (active).

Consider `O=C(Nc1cc(C(F)(F)F)cc(C(F)(F)F)c1)c1cc(Cl)ccc1O`, for which the Potency is 235 nM (active).

`Cn1c(CNc2ccc(C(=N)N)cc2)nc2cc(C(=O)N(CCC(=O)O)c3ccccn3)ccc21`: the Potency result is “inactive”.

As for `CNC(=O)c1ccc(N2C(=S)N(c3cnc(C#N)c(C(F)(F)F)c3)C(=O)C23CCC3)cc1F`, the Potency is 7430 nM (active).

Take `NC(=O)Nc1cc(-c2cccc(F)c2)sc1C(=O)N[C@H]1CCCNC1`: the Potency is 235 nM (active).

Regarding `COc1cccc2c(NCc3ccccc3)nc(-n3c(N)nc4ccccc43)nc12`, the Potency is 9350 nM (active).

Turning to `COc1cc(Nc2ncc(F)c(Nc3ccc4c(n3)N(COP(=O)(O)O)C(=O)C(C)(C)O4)n2)cc(OC)c1OC`, the Potency was 1480 nM (active).

Consider `Cc1ccc(S(=O)(=O)Nc2cc(Cl)ccc2C(=O)Nc2nc(-c3ccccc3)cs2)cc1`, for which the Potency was 7430 nM (active).

Regarding `N#Cc1c(O)c2c(-c3ccc(-c4ccccc4O)cc3)csc2[nH]c1=O`, the Potency result is “inactive”.

Consider `CNC(=O)CN1CCC(Oc2cc3c(Nc4cccc(Cl)c4F)ncnc3cc2OC)CC1`, for which the Potency is 1 nM (active).

As for `Cc1ccc2nc(NC(=O)CSc3nc4c(c(=O)n3-c3ccccc3)SCC4)sc2c1`, the Potency was 14800 nM (active).

For the compound `O=C(c1cncc(Br)c1)N1CCC(N2CCCC2)CC1`, the Potency entry was “inactive”.

In the case of `CCOc1ccccc1OCCNC(C)Cc1ccc(OC)c(S(N)(=O)=O)c1` (stereo not given), the Potency result was “inactive”.

The values are drawn from PubChem BioAssay (NCATS).
